The values below come from article PMC11062922 (Nature Chemical Biology, 2023).

The test system of one assay is AAK1. Further details: species or system human, MV4-11 + K-562 + COLO205 + SK-N-BE2 + OVCAR-8. Particulars: read-out: apparent Kd, n = 1.
Another assay has as its system BMP2K. Further details: species or system human, MV4-11 + K-562 + COLO205 + SK-N-BE2 + OVCAR-8. Particulars: read-out: apparent Kd, n = 1.
A further assay deals with Q6ZSR9 (human, UniProt Q6ZSR9). Further details: species or system MV4-11 + K-562 + COLO205 + SK-N-BE2 + OVCAR-8. Particulars: read-out: apparent Kd, n = 1.
Chain of Q6ZSR9 (Q6ZSR9 whole entry, looked up): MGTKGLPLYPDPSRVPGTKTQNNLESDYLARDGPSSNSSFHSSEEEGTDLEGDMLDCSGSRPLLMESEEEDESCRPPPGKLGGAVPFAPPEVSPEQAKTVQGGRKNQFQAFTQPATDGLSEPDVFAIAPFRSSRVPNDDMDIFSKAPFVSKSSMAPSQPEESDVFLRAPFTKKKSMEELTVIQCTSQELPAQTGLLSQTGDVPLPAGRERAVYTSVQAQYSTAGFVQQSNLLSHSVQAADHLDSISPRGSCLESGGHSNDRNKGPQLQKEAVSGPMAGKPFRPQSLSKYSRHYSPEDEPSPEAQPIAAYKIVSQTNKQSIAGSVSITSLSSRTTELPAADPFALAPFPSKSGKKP
The test system of the next assay is CLK1. Further details: species or system human, MV4-11 + K-562 + COLO205 + SK-N-BE2 + OVCAR-8. Conditions: read-out: apparent Kd, n = 1.
The test system of another assay is CLK4. Further details: species or system human, MV4-11 + K-562 + COLO205 + SK-N-BE2 + OVCAR-8. Conditions: read-out: apparent Kd, n = 1.
The next assay concerns CSNK2A2. Further details: species or system human, MV4-11 + K-562 + COLO205 + SK-N-BE2 + OVCAR-8. Particulars: read-out: apparent Kd, n = 1.
The next assay concerns GSK3A. Further details: species or system human, MV4-11 + K-562 + COLO205 + SK-N-BE2 + OVCAR-8. Conditions: read-out: apparent Kd, n = 1.
For another assay, the system named is GSK3B. Further details: species or system human, MV4-11 + K-562 + COLO205 + SK-N-BE2 + OVCAR-8. Conditions: read-out: apparent Kd, n = 1.
A further assay relates to NUAK1. Further details: species or system human, MV4-11 + K-562 + COLO205 + SK-N-BE2 + OVCAR-8. Particulars: read-out: apparent Kd, compound concentrations: 100 nM and 1000 nM (sheet 'Samples'), n = 1.
For another assay, the system named is MELK. Further details: species or system human, MV4-11 + K-562 + COLO205 + SK-N-BE2 + OVCAR-8. Particulars: read-out: apparent Kd, n = 1.
The test system of another assay is FLT4. Further details: species or system human, MV4-11 + K-562 + COLO205 + SK-N-BE2 + OVCAR-8. Particulars: read-out: apparent Kd, n = 1.
Another assay concerns RET. Further details: species or system human, MV4-11 + K-562 + COLO205 + SK-N-BE2 + OVCAR-8. Conditions: read-out: apparent Kd, n = 1.
The next assay deals with PAK4. Further details: species or system human, MV4-11 + K-562 + COLO205 + SK-N-BE2 + OVCAR-8. Conditions: read-out: apparent Kd; compound concentrations:100 nM and 1000 nM (sheet 'Samples'); n = 1.
The subject of the next assay is PKN1. Further details: species or system human, MV4-11 + K-562 + COLO205 + SK-N-BE2 + OVCAR-8. Particulars: read-out: apparent Kd; compound concentrations:100 nM and 1000 nM (sheet 'Samples'); n = 1.
In the next assay the test system is PKN3. Further details: species or system human, MV4-11 + K-562 + COLO205 + SK-N-BE2 + OVCAR-8. Conditions: read-out: apparent Kd; compound concentrations:100 nM and 1000 nM (sheet 'Samples'); n = 1.
The test system of another assay is PRKAG1. Further details: species or system human, MV4-11 + K-562 + COLO205 + SK-N-BE2 + OVCAR-8. Conditions: read-out: apparent Kd; compound concentrations:100 nM and 1000 nM (sheet 'Samples'); n = 1.
Another assay has as its system CSNK2A1;CSNK2A3. Further details: species or system human, MV4-11 + K-562 + COLO205 + SK-N-BE2 + OVCAR-8. Particulars: read-out: apparent Kd; compound concentrations:100 nM and 1000 nM (sheet 'Samples'); n = 1.
Another assay deals with GAK. Further details: species or system human, MV4-11 + K-562 + COLO205 + SK-N-BE2 + OVCAR-8. Particulars: read-out: apparent Kd, n = 1.
For another assay, the system named is SIK2. Further details: species or system human, MV4-11 + K-562 + COLO205 + SK-N-BE2 + OVCAR-8. Conditions: read-out: apparent Kd; compound concentrations:100 nM and 1000 nM (sheet 'Samples'); n = 1.
Where [1] appears, read: compound concentrations:100 nM and 1000 nM (sheet 'Samples').

Read-outs that look alike come from different tables or passages of the source.

With `CS(=O)(=O)Nc1cccc(-c2ccc3c(NC(=O)C4CC4)n[nH]c3c2)c1` [SB-742864], the potency estimated from few doses in the assay on AAK1 (compound concentrations: 100 nM and 1000 nM (sheet 'Samples'), CATDS: 0.116591298752119) is 1.41 µM; in the assay on BMP2K (compound concentrations: 100 nM and 1000 nM (sheet 'Samples'), CATDS: 0.11349645370011199) it was 1.51 µM; in the assay with Q6ZSR9 (compound concentrations: 100 nM and 1000 nM (sheet 'Samples'), CATDS: 0.100041705724795), 2.11 µM.

Turning to `CCN(CC)Cc1ccc(Nc2nccc(-c3cnn4ncccc34)n2)cc1` [GW780056X], the potency estimated from few doses in the assay on AAK1 (compound concentrations: 100 nM and 1000 nM (sheet 'Samples'), CATDS: 2.17265123337868E-2) is 1.01 µM; with BMP2K (compound concentrations: 100 nM and 1000 nM (sheet 'Samples'), CATDS: 1.8132469854257299E-2), 1.95 µM; with CLK1 (compound concentrations: 100 nM and 1000 nM (sheet 'Samples'), CATDS: 3.2985166948547001E-2), 0.346 µM; in the assay with CLK4 (compound concentrations: 100 nM and 1000 nM (sheet 'Samples'), CATDS: 3.0818268189282499E-2), 0.403 µM; with CSNK2A2 (compound concentrations: 100 nM and 1000 nM (sheet 'Samples'), CATDS: 1.97839070790959E-2), 1.38 µM; in the assay with GSK3A (compound concentrations: 100 nM and 1000 nM (sheet 'Samples'), CATDS: 2.5871712918447001E-2), 0.616 µM. Further, the potency estimated from few doses in the assay with GSK3B (compound concentrations: 100 nM and 1000 nM (sheet 'Samples'), CATDS: 2.3506229340690101E-2) is 0.798 µM; in the assay with NUAK1 (CATDS: 0.242637090604084), 0.0116 µM; in the assay with Q6ZSR9 (compound concentrations: 100 nM and 1000 nM (sheet 'Samples'), CATDS: 2.1989322106712401E-2) it was 0.971 µM.

Take `COc1ccc(-c2cc3c(N)ncnc3o2)cc1` [GW642138X]: the potency estimated from few doses in the assay on AAK1 (compound concentrations: 100 nM and 1000 nM (sheet 'Samples'), CATDS: 9.3740609603759906E-2) is 2.1 µM.

On to `c1cnn2ncc(-c3ccnc(Nc4ccc5c(c4)OCCO5)n3)c2c1` [GW806290X], for which the potency estimated from few doses in the assay with AAK1 (compound concentrations: 100 nM and 1000 nM (sheet 'Samples'), CATDS: 2.3873616537329799E-2) is 1.08 µM; with CLK1 (compound concentrations: 100 nM and 1000 nM (sheet 'Samples'), CATDS: 6.6494036250362598E-2), 0.106 µM; in the assay with CLK4 (compound concentrations: 100 nM and 1000 nM (sheet 'Samples'), CATDS: 9.8127081360261201E-2) it was 0.0572 µM; in the assay on GSK3A (compound concentrations: 100 nM and 1000 nM (sheet 'Samples'), CATDS: 3.86716280658417E-2) it was 0.308 µM; in the assay on GSK3B (compound concentrations: 100 nM and 1000 nM (sheet 'Samples'), CATDS: 6.1886578646693099E-2), 0.121 µM; with MELK (compound concentrations: 100 nM and 1000 nM (sheet 'Samples'), CATDS: 1.9268078616401899E-2) it was 2.36 µM. Moreover, the potency estimated from few doses in the assay with NUAK1 (CATDS: 2.7516933063414101E-2) is 0.713 µM; with Q6ZSR9 (compound concentrations: 100 nM and 1000 nM (sheet 'Samples'), CATDS: 2.3514563204250299E-2), 1.13 µM.

Consider `CN(c1ccc(NC(=O)NCCN2CCOCC2)cc1)c1ccnc(Nc2ccc(CS(C)(=O)=O)cc2)n1.Cl` [GW830365A], for which the potency estimated from few doses is 0.785 µM with AAK1 (compound concentrations: 100 nM and 1000 nM (sheet 'Samples'), CATDS: 5.9294254337115E-2); 1.15 µM with BMP2K (compound concentrations: 100 nM and 1000 nM (sheet 'Samples'), CATDS: 5.1935568412460401E-2); 0.109 µM in the assay on FLT4 (compound concentrations: 100 nM and 1000 nM (sheet 'Samples'), CATDS: 0.17294643484613401); 0.904 µM in the assay with Q6ZSR9 (compound concentrations: 100 nM and 1000 nM (sheet 'Samples'), CATDS: 5.6296915490776901E-2); 0.308 µM with RET (compound concentrations: 100 nM and 1000 nM (sheet 'Samples'), CATDS: 9.0906950139660506E-2).

For `COc1ccc(Nc2nccc(-c3ccc(NC(=O)c4cc5cc(F)ccc5[nH]4)cc3)n2)cc1` [GSK1229496A], the potency estimated from few doses in the assay on AAK1 (compound concentrations: 100 nM and 1000 nM (sheet 'Samples'), CATDS: 0.25032000609497101) is 1.83 µM.

Turning to `O=C1N=C(NCc2c(Cl)cccc2Cl)S/C1=C\c1ccc2ncccc2c1` [RO4600445-000], the potency estimated from few doses in the assay with AAK1 (compound concentrations: 100 nM and 1000 nM (sheet 'Samples'), CATDS: 0.26661690920713499) is 1.13 µM; with CLK4 (compound concentrations: 100 nM and 1000 nM (sheet 'Samples'), CATDS: 0.27673451036998298) it was 1.05 µM; with Q6ZSR9 (compound concentrations: 100 nM and 1000 nM (sheet 'Samples'), CATDS: 0.220638600653874), 1.68 µM.

As to `COC(=O)c1cccc(NC(=O)NC2CCN(c3ccnc(Nc4cc(OC)c(OC)c(OC)c4)n3)C2)c1` (stereo not drawn) [GSK1379767A], the potency estimated from few doses with AAK1 (compound concentrations: 100 nM and 1000 nM (sheet 'Samples'), CATDS: 0.10680715656565699) was 1.51 µM.

With `CCn1c(-c2nonc2N)nc2c(C#CC(C)(C)O)nc(O[C@@H](CN)c3ccccc3)cc21.O=C(O)C(F)(F)F` [GSK1007102B], the potency estimated from few doses in the assay on AAK1 (setting [1]) was 0.0673 µM; in the assay on BMP2K (setting [1]), 0.355 µM; in the assay on GSK3A (setting [1]), 0.0461 µM; in the assay with GSK3B (setting [1]), 0.0405 µM; in the assay with MELK (setting [1]), 1.04 µM; with PAK4, 0.0398 µM. The potency estimated from few doses with PKN1 is 0.0376 µM; in the assay with PKN3, 0.00206 µM; in the assay on PRKAG1 it was 0.765 µM; with Q6ZSR9 (setting [1]), 0.111 µM; with RET (setting [1]), 1.25 µM.

For `CS(=O)(=O)CCn1c(=O)c(Oc2ccc(F)cc2F)cc2cnc(NC3CCOCC3)nc21` [RO5027956-000], the potency estimated from few doses was 0.968 µM in the assay on AAK1 (setting [1]); 1.02 µM in the assay with BMP2K (setting [1]); 1.12 µM with CLK1 (setting [1]); 1.24 µM with CLK4 (setting [1]); 1.1 µM in the assay with CSNK2A1;CSNK2A3; 1.53 µM in the assay with CSNK2A2 (setting [1]). Also, the potency estimated from few doses with FLT4 (setting [1]) is 1.39 µM; with GAK (setting [1]) it was 0.422 µM; with GSK3A (setting [1]), 0.592 µM; in the assay with GSK3B (setting [1]), 0.601 µM; in the assay with PAK4 it was 1.27 µM; in the assay on PKN1, 1.54 µM. In addition, the potency estimated from few doses in the assay with PKN3 was 1.23 µM; with PRKAG1, 0.812 µM; with Q6ZSR9 (setting [1]) it was 0.932 µM; with RET (setting [1]), 0.823 µM; in the assay on SIK2 it was 1.1 µM.

For the compound `CN(C)CC(O)COc1ccc(Nc2nccc(-c3cnn4nc(N5CCOCC5)ccc34)n2)cc1` (stereo not drawn) [GW767488X], the potency estimated from few doses in the assay on AAK1 (setting [1]) was 0.0236 µM; with BMP2K (setting [1]), 0.18 µM; in the assay with CLK1 (setting [1]) it was 0.0541 µM; in the assay on CLK4 (setting [1]), 0.0342 µM; in the assay on CSNK2A1;CSNK2A3, 0.105 µM; in the assay on CSNK2A2 (setting [1]) it was 0.0571 µM. The potency estimated from few doses in the assay on GAK (setting [1]) is 0.378 µM; with MELK (setting [1]), 1.49 µM; with Q6ZSR9 (setting [1]), 0.0296 µM.

For `CCCc1cc(N2CCCN(C)CC2)nc2sc3c(N)ncnc3c12` [BI00604564], the potency estimated from few doses in the assay on AAK1 (compound concentrations: 100 nM and 1000 nM (sheet 'Samples'), CATDS: 0.13729874027545599) is 1.99 µM; in the assay with GAK (compound concentrations: 100 nM and 1000 nM (sheet 'Samples'), CATDS: 0.27765104438225702), 0.516 µM; with Q6ZSR9 (compound concentrations: 100 nM and 1000 nM (sheet 'Samples'), CATDS: 0.16382983501134099), 1.31 µM.

For `Nc1nc(Nc2ccccc2)cc(-c2ccc3c(N)n[nH]c3c2)n1` [GSK2225749A], the potency estimated from few doses in the assay with AAK1 (setting [1]) was 0.13 µM; in the assay on BMP2K (setting [1]), 0.554 µM; in the assay on MELK (setting [1]) it was 0.823 µM; in the assay with Q6ZSR9 (setting [1]) it was 0.125 µM.
